Our source for the AC50 and outcome values is PubChem BioAssay (EPA / NIEHS).

Activity calls are given as the source filed them. How the source made its calls: active means hit-call score of the fitted dose curve at least 0.9, where 1 is the maximum; inactive means score below 0.9.

Read-out in the assay: Cytochrome P450 7A1 (Homo sapiens) (UniProt P22680)
Briefly: LTEA_HepaRG_CYP7A1: Life Technologies and Expression Analysis (LTEA) Assay for Cytochrome P450 7A1 (CYP7A1) using HepaRG (AID 2283496). As to conditions: mRNA level, 48 h; actives raise or lower the signal. As to the method:
LTEA_HepaRG is a cell based, multiplexed-readout assay that uses HepaRG, a human liver cell line, with measurements taken at 48 hours after chemical dosing on a 96-well plate.LTEA_HepaRG_CYP7A1 is one of 102 assay component(s) measured in the LTEA HepaRG cell culture assay. It is a marker of NR mediated metabolism.Data from the assay component LTEA_HepaRG_CYP7A1 was analyzed into 1 endpoint. This assay endpoint, LTEA_HepaRG_CYP7A1, was analyzed with bidirectional fitting relative to DMSO as the negative control and baseline of activity. Using a type of inducible reporter, measures of mRNA induction for gain or loss-of-signal activity can be used to understand regulation of transcription factor activity. To generalize the intended target to other relatable targets, this assay endpoint is annotated to the cyp intended target family, where the subfamily is xenobiotic metabolism.
A total of 1060 chemcials from the ToxCast library were tested in eight-point concentration-response experiments. Cell culture and cytotoxicity assays were conducted at Thermo Fisher Scientific's Custom Services facility (Madison, WI). A single lot of human HepaRG cells (Thermo Fisher Scientific, Frederick, MD) was used for the cell culture experiments. 96-well format collagen type I coated plates of human HepaRG cells were prepared using established methods. Briefly, cryopreserved HepaRG cells were thawed, plated at a density of approximately 100,000 cells/well in HepaRG Thaw, Plate, and General Purpose media (HPRG770, Thermo Fisher Scientific), and incubated for 48 hours. 0.5% DMSO was selected as vehicle control to balance the requisite need of DMSO in HepaRG cultures to maintain differentiation (for example, baseline metabolism, proportions of hepatocytes vs. cholangiocytes), while enabling further hepatic receptor pathway activation (for example, PXR and CAR) in response to chemical exposure. 48 hours after plating, the culture medium was replaced with HepaRG Serum-Free Incudtion Media. Cells were exposed to each test chemical in duplicate and maintained in CO2 incubators for another 48 hours. Chemical plates were thawed to room temperature and 200x concentrations of treatment groups were prepared. 8-point conentration-reponse curves were made with the highest exposure at 100 uM, followed by half-log dilutions, all in 0.5% DMSO. Each test plate contained variouse controls, induction positive controls (1mM phenobarbital), cytotoxicity positive controls ([…] aflatoxin B1), vehicle controls (0.5% DMSO), and total lysis controls (0.5% DMSO). Cell morphology images were taken using an Essen IncuCyte FLR automated microscope, with six 96-well plates imaged in about 24 minutes. Images were captured and exported and JPEG files. Spent culture media was transfered to black-well plates for the LDH assay, and remaining media was sorted at -80 C for later use. Cells were treated with RLT buffer and frozen until shipped for gene expression analysis. Total RNA was isolated from the cell suspension in 75 uL of Buffer RLT (Qiagen, Germantown, MD 20874) by Quintiles/Expression Analysis (Durham, NC) using a custom isolation procedure. Total RNA from each plate well was transferred to a preamplification plate. Fluidigm's 96.96 Dynamic ArrayTM (Fluidigm, Amsterdam, the Netherlands) technology was used for gene expression analyses by quantitative reverse transcription polymerase chain reaction (qRT-PCR, performed by Quintiles/Expression Analysis, Durham, NC)89. Standard TaqManTM Assays (Applied Biosystems/ThermoFisher Scientific, Foster City, CA) were used to assess the expression of 93 genes selected based on their selectivity and sensitivity to important hepatic receptors known to be modulated by environmental chemicals; importance in human hepatocyte functionality; and hepatotoxicity. […]
For orientation: AC50 means the concentration giving half of the maximal activity seen. In the case of `CN(Cc1cnc2nc(N)nc(N)c2n1)c1ccc(C(=O)N[C@@H](CCC(=O)O)C(=O)O)cc1`, the AC50 is 0.233 µM (active).

`O=C(CCCN1CCC(O)(c2ccc(Cl)cc2)CC1)c1ccc(F)cc1`: the AC50 is 82 µM (active). Turning to `OCC(CO)(CBr)CBr`, the outcome was inactive. Same read-out and setting: in the case of `CCCCC(CC)C(=O)O` (stereo unspecified) it was “inactive”. For the molecule `CCC(C)c1ccccc1O` (stereo unspecified), the outcome was inactive. Still for that read-out and setting: in the case of `CCCCCCCCCCCCCCC` it was “inactive”; in that of `CC(=O)Nc1ccc(O)cc1`, “inactive”.

Turning to `O=C1NS(=O)(=O)c2ccccc21`, the molecule was classed as inactive. For `CCCCC=O`, the molecule was called inactive. Consider `N=C(N)c1ccc(OCCCCCOc2ccc(C(=N)N)cc2)cc1`, for which the AC50 is 6.66 µM (active). The same measure, in the same setting: under `Cc1[nH]nc2c1N=C(c1ccccc1Cl)c1cc([N+](=O)[O-])ccc1N2` stands 27 µM (active).
